PubChem BioAssay (EPA / NIEHS)
Values joined by “and” are separate entries in the source; they are usually repeats but may differ in a detail not shown here. Equal values may be shown once. Inconclusive results are not listed. Active and inactive are the calls of the source. The calls were made as follows, unless noted: active = hit-call score of the fitted dose curve at least 0.9, where 1 is the maximum; inactive = score below 0.9.

Legend:
[1] = system: IYD (gene 389434); assay: CCTE_GLTED_hIYD: CCTE's human Iodotyrosine Deiodinase (xIYD) Inhibition Assay, Great Lakes Toxicology and Ecology Division (GLTED) Lab (AID 2284317; active = hit-call score of the fitted dose curve at least 0.9, where 1 is the maximum;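 also: cell-free human IYD enzyme made in baculovirus insect cells; iodide freed from monoiodotyrosine measured by cerium arsenite color change at 420 nm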)
Method in brief: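 Human IYD expressed in a baculovirus-insect cell system was incubated 3 h with monoiodotyrosine and test chemical. Released iodide, separated on Dowex columns, was quantified by the Sandell-Kolthoff reaction at 420 nm; plates were normalized to MNT and DMSO/NaOH controls.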

[2] = CCTE_Deisenroth_5AR_NBTE_donor: CCTE's 5alpha-reductase NanoBRET Target Engagement Assay […], Deisenroth Lab (AID 2284319); details: actives raise or lower the signal
Method in brief: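 SRD5A2-NanoLuc, HEK293T, 20 h expression. Chemical 10 nM - 29.9 uM, 8 conc, duplicate; 3 h preincubation + 2 h testosterone tracer. Nano-Glo substrate plus extracellular NanoLuc inhibitor; donor lum 460 nm. DMSO baseline, bidirectional fit.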

[3] = CCTE_Deisenroth_5AR_NBTE_acceptor: CCTE's 5alpha-reductase NanoBRET Target Engagement Assay - Autofluorescence Screen, Deisenroth Lab (AID 2284321); details: actives raise or lower the signal;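 also: compound fluorescence in the acceptor channel under 460 nm excitation flags autofluorescence artifacts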
Method in brief: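 Autofluorescence counter-screen: chemicals at an assumed nominal 100 uM in DMSO were scanned in three independent runs with 460 nm excitation. Gain or loss of acceptor signal was fitted bidirectionally against DMSO.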

[4] = system: SRD5A2 (gene 6716); assay: CCTE_Deisenroth_5AR_NBTE_ratio: CCTE's 5alpha-reductase NanoBRET Target Engagement Assay - Ratio, Deisenroth Lab (AID 2284322); details: actives raise or lower the signal
Method in brief: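 Reverse-transfect HEK293T with pNLF1-C-SRD5A2, express 20 h. Pre-incubate cells with chemical 3 h (8-point series, 10 nM - 29.9 uM, duplicate). Add testosterone tracer, 2 h more. Add substrate/inhibitor, read donor and acceptor emission.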

[5] = IUF_NPC2c_oligodendrocyte_migration_120hr: Leibniz Research Institute for Environmental Medicine (IUF) 120-hour Neural Progenitor Cell Migration Assay for Oligodendrocyte Migration (NPC2c) (AID 2284297);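 also: O4-positive oligodendrocyte migration distance divided by radial glia migration distance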
Method in brief: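 Human fetal neural progenitor spheres (0.3 mm) are plated on poly-D-lysine/laminin in N2 differentiation medium and exposed for 120 h, with half-medium renewal at day 3. Oligodendrocyte (O4+) migration distance comes from ICC imaging, normalised to radial glia migration.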

[6] = IUF_NPC2a_radial_glia_migration_120hr: Leibniz Research Institute for Environmental Medicine (IUF) 120-hour Neural Progenitor Cell Migration Assay for Radial Glia Migration (NPC2a) (AID 2284298)
Method in brief: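 Human fetal-cortex neural progenitor spheres (0.3 mm) plated on poly-D-lysine/laminin in N2 differentiation medium, exposed 120 h at 37C with half-medium renewal at day 3. Radial glia migration distance (um) measured from Hoechst-stained nuclei images; DMSO baseline.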

[7] = IUF_NPC2a_radial_glia_migration_72hr: Leibniz Research Institute for Environmental Medicine (IUF) 72-hour Neural Progenitor Cell Migration Assay for Radial Glia Migration (NPC2a) (AID 2284299)
Method in brief: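 Human fetal cortex (GW 16-19) neural progenitor spheres, 0.3 mm, plated on poly-D-lysine/laminin in N2 differentiation medium with compound from day 0. Radial glia migration distance (um, sphere core edge to migration edge) measured manually in four directions on 72 h brightfield images; well mean used.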

[8] = IUF_NPC2b_neuronal_migration_120hr: Leibniz Research Institute for Environmental Medicine (IUF) 120-hour Neural Progenitor Cell Migration Assay for Neuron Migration (NPC2b) (AID 2284300)
Method in brief: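 0.3 mm hNPC spheres on poly-D-lysine/laminin in N2 differentiation medium exposed 120 h, half-medium refresh day 3; 7 concentrations, DMSO max 0.1%. Neuron (TUBB3) distance from sphere core by ICC imaging, normalised to radial glia migration.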

[9] = IUF_NPC3_neuronal_differentiation_120hr: Leibniz Research Institute for Environmental Medicine (IUF) 120-hour Neuronal Differentiation Assay (NPC3) (AID 2284301)
Method in brief: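 Primary human fetal neural progenitor spheres (GW 16-19, 0.3 mm) plated on poly-D-lysine/laminin in N2 medium, exposed from day 0 for 120 h with half-medium refresh at day 3. TUBB3+ cells as percent of Hoechst nuclei in migration area; DMSO baseline.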

[10] = IUF_NPC4_neurite_length_120hr: Leibniz Research Institute for Environmental Medicine (IUF) 120-hour Neuronal Morphology Assay for Neurite Length (NPC4) (AID 2284302)
Method in brief: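 Human fetal cortex (GW 16-19) neural progenitor spheres, 0.3 mm, were plated on poly-D-lysine/laminin in N2 differentiation medium and exposed from day 0 for 120 h, half-feeding at day 3. Mean TUBB3+ neurite length (µm) came from skeletonized images, relative to DMSO.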

[11] = IUF_NPC4_neurite_area_120hr: Leibniz Research Institute for Environmental Medicine (IUF) 120-hour Neuronal Morphology Assay for Neurite Area (NPC4) (AID 2284305; active = hit-call score of the fitted dose curve at least 0.9, where 1 is the maximum)
Method in brief: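 Human fetal cortex-derived neural progenitor spheres (0.3 mm, GW 16-19) plated on poly-D-lysine/laminin in N2 differentiation medium and exposed from day 0 for 120 h across 7 concentrations plus solvent control. Neurite area is mean pixel area per TUBB3-positive neuron via skeletonization, analysed relative to DMSO.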

[12] = IUF_NPC2-5_cytotoxicity_72hr: Cytotoxicity Assessment at 72 hours in the Leibniz Research Institute for Environmental Medicine (IUF) Neural Progenitor Cell Migration and Differentiation Assay for Cytotoxicity (NPC2-5) (AID 2284306; active = hit-call score of the fitted dose curve at least 0.9, where 1 is the maximum;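 also: LDH release into supernatant measured by resorufin fluorescence marking membrane damage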)
Method in brief: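 Human fetal (GW 16-19) neural progenitor spheres, 0.3 mm, plated on poly-D-lysine/laminin in N2 differentiation medium and exposed from day 0 to 7 concentrations plus solvent control (DMSO ≤0.1%). LDH-dependent resazurin-to-resorufin fluorescence in supernatant at 72 h.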

[13] = IUF_NPC2-5_cytotoxicity_120hr: Cytotoxicity Assessment at 120 hours in the Leibniz Research Institute for Environmental Medicine (IUF) Neural Progenitor Cell Migration and Differentiation Assay (NPC2-5) (AID 2284307; active = hit-call score of the fitted dose curve at least 0.9, where 1 is the maximum)
Method in brief: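 Human fetal (GW 16-19) neural progenitor spheres (0.3 mm) plated on poly-D-lysine/laminin in N2 differentiation medium, exposed 120 h with half-medium renewal at day 3; 7 concentrations plus solvent control, DMSO ≤0.1%. LDH release in supernatant read by resorufin fluorescence.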

[14] = IUF_NPC2-5_cell_number_120hr: Cell Number Assessment at 120 hours in the Leibniz Research Institute for Environmental Medicine (IUF) Neural Progenitor Cell Migration and Differentiation Assay (NPC2-5) (AID 2284308);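 also: count of Hoechst-stained nuclei in migration zone around plated human neural progenitor spheres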
Method in brief: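 Human fetal neural progenitor spheres (0.3 mm) plated on poly-D-lysine/laminin in N2 differentiation medium, exposed five days across 7 concentrations with half-medium refresh at day 3. Hoechst-positive nuclei counted in migration area at 120 h, relative to DMSO.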

[15] = IUF_NPC2-5_viability_120hr: Viability Assessment at 120 hours in the Leibniz Research Institute for Environmental Medicine (IUF) Neural Progenitor Cell Migration and Differentiation Assay (NPC2-5) (AID 2284312)
Method in brief: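 Human fetal (GW 16-19) neural progenitor spheres of 0.3 mm were plated on poly-D-lysine/laminin in N2 differentiation medium and exposed from day 0 for 120 h, with half-medium refresh at day 3. Viability was read as alamar blue resazurin-to-resorufin fluorescence against DMSO.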

[16] = CCTE_Mundy_HCI_iCellGluta_NOG_NeuriteLength: CCTE's Neurite Outgrowth Assay in iCellGluta cells for Neurite Length, Mundy Lab (AID 2284318; active = hit-call score of the fitted dose curve at least 0.9, where 1 is the maximum)
Method in brief: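 Automated high-content imaging of betaIII-tubulin (Alexa Fluor-488) and Hoechst-stained cells gave neurite length, normalized to the DMSO baseline.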

[17] = read-out: CD69, CD69 (gene 969); assay: BSK_LPS_CD69: BioMAP Diversity Plus: LPS Assay for CD69 Biomarker Activity (AID 2284303); details: primary human HUVEC with PBMC
Method in brief: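 Human umbilical vein endothelial cells co-cultured with PBMC under LPS stimulation, chemical exposure 24 h; cell-surface CD69 measured by ELISA and fitted in the positive direction versus DMSO.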

[18] = IUF_NPC5_oligodendrocyte_differentiation_120hr: Leibniz Research Institute for Environmental Medicine (IUF) 120-hour Oligodendrocyte Differentiation Assay (NPC5) (AID 2284304; active = hit-call score of the fitted dose curve at least 0.9, where 1 is the maximum;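 also: primary human fetal neural progenitor spheres plated to migrate and differentiate; share of O4-positive cells among Hoechst nuclei found by CNN image analysis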)
Method in brief: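 Human fetal neural progenitor spheres (0.3 mm) plated on poly-D-lysine/laminin in N2 differentiation medium and exposed for 120 h at 7 concentrations, with half-medium renewal at day 3. O4-positive cells identified by CNN, expressed as percent of Hoechst nuclei.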

[19] = BSK_IMphg_SRB.Mphg: Macrophage Viability Assessment in the BioMAP Diversity Plus: IMphg Assay (AID 2284295); details: primary human endothelial cells with macrophages
Method in brief: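 Venular endothelial cells co-cultured with macrophages, read 24 h after dosing. Total protein measured by 0.1% SRB staining after 10% TCA fixation, absorbance at 560 nm. Fitted in positive direction against DMSO baseline.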

[20] = system: TTR (gene 7276); assay: CCTE_GLTED_hTTR_0.5uM: CCTE's human Transthyretin (hTTR) Inhibition Assay, with 0.5uM TTR, Great Lakes Toxicology and Ecology Division (GLTED) Lab (AID 2284320)
Method in brief: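 Cell-free displacement assay in which human TTR at 0.5 uM was incubated with test chemical for 2 h. Displacement of the ANSA probe was read by fluorescence at 380 nm excitation/475 nm emission. Loss of signal was fitted in the positive direction versus DMSO.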

CC/C(=C(\c1ccccc1)c1ccc(OCCN(C)C)cc1)c1ccccc1
AC50 [1]: 55.8 µM (active) and 31.5 µM (active)
AC50 [2]: 67.4 µM (active)
AC50 [3]: 64 µM (active)
AC50 [4]: 76.6 µM (active)

O=C(c1ccc(OCCN2CCCCC2)cc1)c1c(-c2ccc(O)cc2)sc2cc(O)ccc12
AC50 [2]: 50 µM (active)
AC50 [3]: 50 µM (active)
AC50 [4]: 19.1 µM (active)

CC(C)Cc1ccc(C(C)C(=O)O)cc1 (stereo not drawn)
outcome [5]: inactive
outcome [6]: inactive
outcome [7]: inactive
outcome [8]: inactive
outcome [9]: inactive
outcome [10]: inactive
outcome [11]: inactive
outcome [12]: inactive
outcome [13]: inactive
outcome [14]: inactive
outcome [15]: inactive
AC50 [16]: 15 µM (active)

CCn1cc(C(=O)O)c(=O)c2ccc(C)nc21
outcome [17]: inactive

N[C@@H](CCC(=O)O)C(=O)O
outcome [5]: inactive
outcome [6]: inactive
outcome [7]: inactive
outcome [8]: inactive
outcome [9]: inactive
outcome [10]: inactive
outcome [18]: inactive
outcome [11]: inactive
outcome [13]: inactive
outcome [14]: inactive
outcome [15]: inactive
outcome [16]: inactive

O=C1OC2(c3ccc(O)cc3Oc3cc(O)ccc32)c2ccccc21
outcome [1]: inactive
AC50 [2]: 3.88 µM (active)
outcome [3]: inactive
AC50 [4]: 10.3 µM (active)

N#CCCNCCC#N
outcome [16]: inactive

O=S(=O)(O)c1cc(S(=O)(=O)O)c2c(N=Nc3ccccc3)c(O)ccc2c1
outcome [2]: inactive
outcome [3]: inactive
AC50 [4]: 10.9 µM (active)

CC(C)CCCC(C)(C)O
outcome [17]: inactive

c1ccc(OCCOc2ccccc2)cc1
outcome [17]: inactive

CCCCC(CC)COC(=O)COc1ccc(Cl)cc1C (stereo not drawn)
outcome [5]: inactive
outcome [6]: inactive
outcome [7]: inactive
outcome [8]: inactive
outcome [9]: inactive
outcome [10]: inactive
outcome [11]: inactive
outcome [12]: inactive
outcome [13]: inactive
outcome [14]: inactive
outcome [15]: inactive
AC50 [16]: 33.4 µM (active)

CC(C)(CO)CO
outcome [17]: inactive

O=C(O)C(F)(F)C(F)(F)C(F)(F)C(F)(F)C(F)(F)C(F)(F)C(F)(F)C(F)F
outcome [19]: inactive
outcome [17]: inactive
AC50 [20]: 0.53 µM (active)
